A short description of test [1]: antimalarial activity against Dd2 strain (AID 2302;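 active = growth inhibition above 50% at the single 2 µM test dose, taken to imply half-maximal potency below 2 µM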;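 note: 0% = DMSO untreated growth and 100% = chloroquine plus artemisinin killed control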). The settings on record: P. falciparum Dd2 in RBCs, LDH growth readout, 72 h; at 2 µM; active compounds read high.
Test [2] can be described thus: human hepatoma cell viability loss – ATP luminescence, cytotoxicity control for P. falciparum antimalarial project, primary screen (AID 2303;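 active = inhibition above 50%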;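 note: 0% = DMSO wells and 100% = digitonin-killed cells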). The note with it: HepG2 viability, 24-48 h, at 10 µM, active compounds read high.
For test [3], the target named is L-lactate dehydrogenase (Plasmodium falciparum (isolate CDC / Honduras)) (UniProt Q27743). Description: PfLDH activity inhibition – cell lysate, 3D7 strain, counter-screen for P. falciparum growth inhibition project (AID 2304).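 Note: 0% = vehicle and 100% = reference inhibitor.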 The settings on record: P. falciparum 3D7 crude extract, LDH APAD/NBT absorbance; at 2 µM; active compounds read high. (Counterscreens check selectivity or assay interference.)

The nature of test [4]: inhibition of 3D7 malaria parasite growth – strain 3D7 (AID 2306).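 Note: 0% = DMSO wells and 100% = chloroquine plus artemisinin control wells.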 The note with it: P. falciparum 3D7 erythrocytic growth, LDH absorbance, 72 h; at 2 µM; active compounds read high.
The target in test [5] is Calcium-dependent protein kinase 1 (Plasmodium falciparum (isolate 3D7)) (UniProt P62344). Description: PfCDPK1 kinase inhibitors, biochemical, TCAMS library (AID 1159585; cut-off not given, nearly all actives have IC50 up to about 0.98 µM;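 note: inhibitors leave more ATP so luminescence rises with inhibition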). The settings on record: recombinant PfCDPK1, Kinase-Glo ATP depletion luminescence. For orientation: In Kinase-Glo more light means more ATP remaining.
Test [6] addresses Plasmodium falciparum protein kinase 6 (PK6, PF3D7_1337100) (UniProt Q8IDW1). Briefly: PfPK6 kinase inhibitors, biochemical, TCAMS library (AID 1159586). The settings on record: recombinant PfPK6, Kinase-Glo ATP depletion luminescence.
Test [7] concerns the target Protein kinase 7 (PK7), Plasmodium falciparum 3D7 (PF3D7_0213400) (UniProt Q7YTF7). Briefly: inhibition of Plasmodium PK7 catalytic activity – biochemical, TCAMS antimalarial set, Kinase-Glo luminescence (AID 1159587). The note with it: recombinant PfPK7, Kinase-Glo ATP depletion luminescence.
In test [8] the target is Calcium-dependent protein kinase 4 (Plasmodium falciparum (isolate 3D7)) (UniProt Q8IBS5). Briefly: PfCDPK4 kinase inhibitors, biochemical, TCAMS library (AID 1159588; cut-off not given, nearly all actives have IC50 up to about 0.91 µM). The note with it: recombinant PfCDPK4, Kinase-Glo ATP depletion luminescence.

Values without a mark were called inactive. For some of these results: Potency and affinity values are given separately. Active and inactive are the calls of the source. Unless noted, the rule behind the calls is not given here.

Sequence of Calcium-dependent protein kinase 1 (Plasmodium falciparum (isolate 3D7)) (P62344 whole entry, looked up): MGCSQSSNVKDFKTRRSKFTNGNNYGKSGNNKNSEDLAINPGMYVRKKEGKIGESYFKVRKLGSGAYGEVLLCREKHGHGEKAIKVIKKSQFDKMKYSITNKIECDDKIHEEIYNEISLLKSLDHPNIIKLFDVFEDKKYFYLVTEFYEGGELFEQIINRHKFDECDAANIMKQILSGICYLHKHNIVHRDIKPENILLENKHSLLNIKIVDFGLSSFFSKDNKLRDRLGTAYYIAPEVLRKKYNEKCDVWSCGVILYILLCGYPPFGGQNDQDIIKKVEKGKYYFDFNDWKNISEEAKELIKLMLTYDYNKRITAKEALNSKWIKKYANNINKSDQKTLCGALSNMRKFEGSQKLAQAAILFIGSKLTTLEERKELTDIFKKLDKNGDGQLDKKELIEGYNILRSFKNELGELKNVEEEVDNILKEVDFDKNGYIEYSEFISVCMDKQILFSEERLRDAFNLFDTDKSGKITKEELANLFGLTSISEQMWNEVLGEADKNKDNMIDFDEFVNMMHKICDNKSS
Sequence of Protein kinase 7 (PK7), Plasmodium falciparum 3D7 (PF3D7_0213400) (Q7YTF7 1-343): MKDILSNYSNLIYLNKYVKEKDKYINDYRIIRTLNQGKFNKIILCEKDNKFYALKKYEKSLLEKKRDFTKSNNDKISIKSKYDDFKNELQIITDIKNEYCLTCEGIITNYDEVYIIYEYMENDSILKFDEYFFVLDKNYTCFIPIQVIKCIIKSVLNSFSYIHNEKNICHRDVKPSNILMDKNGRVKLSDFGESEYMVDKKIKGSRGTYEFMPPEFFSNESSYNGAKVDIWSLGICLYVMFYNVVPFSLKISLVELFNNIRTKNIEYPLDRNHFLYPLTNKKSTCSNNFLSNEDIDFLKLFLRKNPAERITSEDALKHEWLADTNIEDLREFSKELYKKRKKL
Sequence of Plasmodium falciparum protein kinase 6 (PK6, PF3D7_1337100) (Q8IDW1 1-305): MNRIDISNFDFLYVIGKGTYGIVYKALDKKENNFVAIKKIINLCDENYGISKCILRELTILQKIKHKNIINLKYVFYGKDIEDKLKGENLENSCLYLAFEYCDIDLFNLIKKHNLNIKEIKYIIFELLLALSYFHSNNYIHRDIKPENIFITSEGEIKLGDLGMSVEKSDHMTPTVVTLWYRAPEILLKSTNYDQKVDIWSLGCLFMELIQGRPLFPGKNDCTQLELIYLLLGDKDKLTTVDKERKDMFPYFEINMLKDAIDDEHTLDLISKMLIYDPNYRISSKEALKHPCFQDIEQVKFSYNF
Sequence of L-lactate dehydrogenase (Plasmodium falciparum (isolate CDC / Honduras)) (Q27743 whole entry, looked up): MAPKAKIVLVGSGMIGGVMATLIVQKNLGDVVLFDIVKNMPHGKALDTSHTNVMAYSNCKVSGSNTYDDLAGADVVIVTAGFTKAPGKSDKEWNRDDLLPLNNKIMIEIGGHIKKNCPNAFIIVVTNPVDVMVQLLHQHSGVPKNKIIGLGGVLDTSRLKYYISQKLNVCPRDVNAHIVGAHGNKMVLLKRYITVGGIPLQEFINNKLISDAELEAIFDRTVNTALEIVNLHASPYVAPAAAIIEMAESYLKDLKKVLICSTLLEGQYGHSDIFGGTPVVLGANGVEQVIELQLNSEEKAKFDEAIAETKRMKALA
Sequence of Calcium-dependent protein kinase 4 (Plasmodium falciparum (isolate 3D7)) (Q8IBS5 whole entry, looked up): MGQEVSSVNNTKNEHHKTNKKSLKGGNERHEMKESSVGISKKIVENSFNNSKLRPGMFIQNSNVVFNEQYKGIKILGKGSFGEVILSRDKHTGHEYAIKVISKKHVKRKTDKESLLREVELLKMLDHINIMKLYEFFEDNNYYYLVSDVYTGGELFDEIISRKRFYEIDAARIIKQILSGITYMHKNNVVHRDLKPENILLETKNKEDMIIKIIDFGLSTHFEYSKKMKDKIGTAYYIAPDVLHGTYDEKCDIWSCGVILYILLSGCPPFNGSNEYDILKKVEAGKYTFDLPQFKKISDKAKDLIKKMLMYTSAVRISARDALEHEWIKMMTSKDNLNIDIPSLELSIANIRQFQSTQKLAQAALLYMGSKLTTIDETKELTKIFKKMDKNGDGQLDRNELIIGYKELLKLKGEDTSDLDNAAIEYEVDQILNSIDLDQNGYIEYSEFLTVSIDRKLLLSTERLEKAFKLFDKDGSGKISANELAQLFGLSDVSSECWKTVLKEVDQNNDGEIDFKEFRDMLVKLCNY

For the molecule `Cc1[nH]c(C)c(-c2ccc(Oc3cccc(Cl)c3)cc2)c(=O)c1Br`, the growth inhibition in test [1] was 97% (active); in test [4], 98% (active). Further, the figures for the inhibition in test [2] and in test [3] were 46% and 3%, respectively. For the same molecule, the outcome in test [5], in test [6], in test [7] and in test [8] was inactive.
For `O=C(Cc1ccc(-n2cnnn2)cc1)N(Cc1cncn1Cc1cccc(C(F)(F)F)c1)CC1CC1`, the growth inhibition in test [1] is -2%; in test [4], 86% (active). In addition, the inhibition in test [2] was -12%; in test [3] it was 0%. For the same molecule, the result in test [5], in test [6], in test [7] and in test [8] was inactive.
As to `FC(F)(F)c1cccc(Nc2nc3ccccc3nc2Nc2cccc(C(F)(F)F)c2)c1`, the growth inhibition in test [1] was 100% (active); in test [4], 101% (active). The inhibition is 45% in test [2] and 2% in test [3]. Also, the outcome in test [5], in test [6], in test [7] and in test [8] was inactive.
Take `CCOC(=O)CCc1cc(F)c(F)c(OC[C@H](O)CNC(C)(C)C(O)c2ccc3ccccc3c2)c1` (stereo not given in full): the growth inhibition in test [1] is 92% (active); in test [4], 99% (active). Besides, the values for the inhibition in test [2] and in test [3] were 12% and -4%, respectively. Moreover, the outcome in test [5], in test [6], in test [7] and in test [8] was inactive.
Consider `Nc1c2ccccc2nc2cc([N+](=O)[O-])ccc12`, for which the growth inhibition in test [1] was 26%; in test [4] it was 98% (active). Also, the inhibition in test [2] is 92% (active); in test [3] it was -1%. For the same molecule, the result in test [5], in test [6], in test [7] and in test [8] was inactive.
In the case of `Cc1cc(OCCCN=C(N)c2ccc3ccccc3c2)c(C(C)C)cc1Cl`, the values for the growth inhibition in test [1] and in test [4] were 10% and 95% (active), respectively. Further, the values for the inhibition in test [2] and in test [3] were 89% (active) and 2%, respectively. Also, the outcome in test [5], in test [6], in test [7] and in test [8] was inactive.
As to `COc1ccc(CC(C)CON2C(N)=NC(N)=NC2(C)C)cc1` (stereo not given), the growth inhibition in test [1] is 96% (active); in test [4] it was 94% (active). Also, the results for the inhibition in test [2] and in test [3] were 59% (active) and -9%, respectively. In addition, the result in test [5], in test [6], in test [7] and in test [8] was inactive.
Consider `N#Cc1cncc(-c2nc3c(N4CCC(N5CCCC5)CC4)cccc3n2CCNCc2ccccc2)c1`, for which the results for the growth inhibition in test [1] and in test [4] were 58% (active) and 100% (active), respectively. Besides, the inhibition is 3% in test [2] and -2% in test [3]. The outcome in test [5], in test [6], in test [7] and in test [8] was inactive.
For the molecule `C[C@@H]1CN(CCCn2c3ccccc3c3ccc(C(=O)CCCN(C)C)cc32)C[C@H](C)N1`, the growth inhibition in test [1] was 6%; in test [4] it was 100% (active). Besides, the inhibition in test [2] was 26%; in test [3] it was 3%. Further, the result in test [5], in test [6], in test [7] and in test [8] was inactive.
With `COc1ccc(S(=O)(=O)N(CC(=O)NN=C(C)c2cccs2)c2cc(C)cc(C)c2)cc1OC`, the growth inhibition in test [1] was 43%; in test [4], 97% (active). The inhibition in test [2] was 12%; in test [3], -1%. Moreover, the outcome in test [5], in test [6], in test [7] and in test [8] was inactive.
Turning to `CCn1c(C)c(C)c2cc(C(=O)Nc3ccon3)ccc21`, the figures for the growth inhibition in test [1] and in test [4] were 93% (active) and 95% (active), respectively. The results for the inhibition in test [2] and in test [3] were 3% and -3%, respectively. Further, the outcome in test [5], in test [6], in test [7] and in test [8] was inactive.
Consider `COc1ccc(NC(=O)/C=C/c2ccc(-c3ccc(-c4noc(C)n4)cc3)cc2)cc1OCCN(C)C`, for which the values for the growth inhibition in test [1] and in test [4] were 31% and 81% (active), respectively. In addition, the values for the inhibition in test [2] and in test [3] were 14% and -3%, respectively. Further, the result in test [5], in test [6], in test [7] and in test [8] was inactive.
`O=c1ccc2ccc(F)c3c2n1CC3CN1CCC(NCc2ccc(-c3cccc(Cl)c3)nc2)CC1` (stereo not given): the growth inhibition in test [1] is 33%; in test [4], 96% (active). For the same molecule, the figures for the inhibition in test [2] and in test [3] were 16% and 3%, respectively. Further, the outcome in test [5], in test [6], in test [7] and in test [8] was inactive.
In the case of `CCNc1cc(CCCC(=O)OCC)nc(Nc2ccc(C)cc2)n1`, the growth inhibition is 63% (active) in test [1] and 101% (active) in test [4]. Also, the inhibition in test [2] was 17%; in test [3] it was -4%. Further, the outcome in test [5], in test [6], in test [7] and in test [8] was inactive.
For `COc1ccc(O)c(C(=O)c2cc(C#N)c(=O)n(-c3ccc(Oc4ccccc4)cc3)c2)c1`, the growth inhibition is 20% in test [1] and 97% (active) in test [4]. The inhibition is 22% in test [2] and 5% in test [3]. For the same molecule, the result in test [5], in test [6], in test [7] and in test [8] was inactive.
Take `CN1CCC(COc2ccc(CN3CCC(NC(=O)c4cccc(Cl)c4)CC3)cc2)CC1`: the results for the growth inhibition in test [1] and in test [4] were 13% and 94% (active), respectively. Moreover, the inhibition is 16% in test [2] and -2% in test [3]. Also, the result in test [5], in test [6], in test [7] and in test [8] was inactive.
Turning to `O=C(Nc1cccc(-c2nn3ccccc3c2-c2ccnc(Nc3cccc(F)c3)n2)c1)c1c(F)ccc(F)c1Cl`, the results for the growth inhibition in test [1] and in test [4] were 38% and 93% (active), respectively. Also, the inhibition is 41% in test [2] and 5% in test [3]. Also, the outcome in test [5], in test [6], in test [7] and in test [8] was inactive.
`O=C(Nc1ccc(C(F)(F)F)cc1)c1ccc(S(=O)(=O)NCC2CCCN(CC3CCCCC3)C2)cc1` (stereo not given): the growth inhibition in test [1] is -6%; in test [4] it was 93% (active). The results for the inhibition in test [2] and in test [3] were 44% and -7%, respectively. Besides, the result in test [5], in test [6], in test [7] and in test [8] was inactive.
On to `COc1cc(CNCCCNc2nc3ncccc3[nH]2)c2[nH]cc(Br)c2c1`, for which the values for the growth inhibition in test [1] and in test [4] were 3% and 92% (active), respectively. Further, the inhibition in test [2] is 12%; in test [3], 8%. The result in test [5], in test [6], in test [7] and in test [8] was inactive.
`CN(C)CCOc1ccnc2ccc(NC(=O)Cc3ccc(-c4ccncc4)c4ccccc34)cc12`: the growth inhibition in test [1] and in test [4] was 100% (active) throughout. Further, the results for the inhibition in test [2] and in test [3] were 10% and -6%, respectively. Besides, the outcome in test [5], in test [6], in test [7] and in test [8] was inactive.

Usually inhibition stands for the change of the read-out against control, counted positive when it falls.

The values are drawn from PubChem BioAssay.
